Data on 6 compounds can be found in PubChem BioAssay (NCATS).

For experiment [1], the target named is Lysosomal acid glucosylceramidase (Homo sapiens) (UniProt P04062). As to the kind of experiment: Glucocerebrosidase-p2 (AID 348; in the data active means potency below about 10 µM; further: potency means the concentration at half of the fitted maximal effect). Particulars: purified GBA, blue fluorogenic substrate, 40 min. In a few lines:
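Normal human glucocerebrosidase (0.2 nM) with blue fluorogenic substrate (80 uM final) in citrate/phosphate pH 5.9 with 10mM sodium taurocholate, 0.01% tween-20; 40 min RT, NaOH/glycine stop; fluorescence Ex 365/Em 440; AC50 from a titration from 0.6 nM upwards.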

Experiment [2] can be described thus: AP1 Signaling Pathway (AID 357; active means well fitted curve in either direction with a large enough effect, not every such curve was filed as active;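 further: ME-180 reporter cells stimulated with EGF at its EC50 level; on the % scale 0 is the no-effect control and ±100 the full control effect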). Particulars: ME-180 AP-1-bla reporter, EGF-induced, beta-lactamase ratio, 5 h; at 7.69 µM (top of the series) unless noted. In a few lines:
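AP-1-bla ME-180 cells, Opti-MEM + 0.5% dialyzed FBS, plated overnight 37 °C. Cpd titration + EC50 EGF, 5 h 37 °C. CCF4 2.5 h RT; ex 405, em 460/530 ratio → %activity, AC50.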

Experiment [3] has as its target Cytochrome P450 1A2 (Homo sapiens) (UniProt P05177). As to the kind of experiment: p450-cyp1a2 (AID 410; calls by dose curve; further: potency means the concentration at half of the fitted maximal effect). The settings on record: recombinant CYP1A2, luciferin-ME demethylation, luminescence; series mostly up to 57 µM. An outline of the steps: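 O-Demethylation of luciferin 6' methyl ether by human CYP1A2 is monitored as luciferase luminescence. Substrate sits at Km (100uM); enzyme is 20nM. Values are scaled to 57 uM furafylline as maximal inhibition.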

Experiment [4] is described as follows: NFAT Signaling Pathway (AID 444; active means well fitted curve in either direction with a large enough effect, not every such curve was filed as active;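 further: carbachol stimulus at about its EC50 of 1 µM final; on the % scale 0 is the no-effect control and ±100 the full control effect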). The settings on record: Jurkat NFAT-bla M1, carbachol, beta-lactamase ratio, 5 h; at 7.69 µM (top of the series) unless noted. In a few lines: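 Read-out: CCF4 FRET ratio (460 nm/530 nm) after 1 h RT dye loading, used for %activity and AC50 from titration series. Cells: Jurkat NFAT-β-lactamase/M1 line, treated with compound plus 1 uM carbachol for 5 h, 37 °C.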

Experiment [5] in a line: Stat Signaling Pathway (AID 446; active means well fitted curve in either direction with a large enough effect, not every such curve was filed as active;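 further: ME-180 cervical cancer cells given 40 pM IL-6 alongside compound; SIE-controlled beta-lactamase reporter measured as 460/530 nm FRET emission ratio; on the % scale 0 is the no-effect control and ±100 the full control effect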). The settings on record: ME-180 (cervical carcinoma) SIE beta-lactamase reporter, IL-6 stimulated, 5 h; at 7.69 µM (top of the series) unless noted. In a few lines: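 Overnight-plated ME-180 cells bearing a STAT Inducible Element beta-lactamase reporter; 5 h co-exposure to compound and 40 pM IL-6; values normalized to 300 pM IL-6 and 125 nM JAK inhibitor controls.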

Experiment [6] concerns the target Glucocorticoid receptor (Homo sapiens) (UniProt P04150). As to the kind of experiment: GR-GFP Redistribution (AID 450;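 active means compounds whose dose series gives a full or clear partial fitted curve of increased nuclear translocation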; further: potency means the concentration at half of the fitted maximal effect). Particulars: U2OS GR-GFP nuclear translocation, laser cytometry, 2 h.
Experiment [7] shares this target. As to the kind of experiment: GR-EFC Redistribution (AID 451; calls by dose curve; further: potency means the concentration at half of the fitted maximal effect). Particulars: CHO-K1 GR-EFC translocation, beta-gal luminescence, 2 h. In a few lines:
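Translocation of GR-ED fusion to nuclear EA restores b-gal, read by luminescence after 1 h room-temperature detection. Engineered CHO-K1 biosensor cells, 1,000/well, exposed 2 h at 37 C to titrations up to 46 uM final.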

Experiment [8] has as its target Mitogen-activated protein kinase 10 (Mus musculus) (UniProt Q61831). The experiment can be described thus: JNK3 AlphaScreen Assay (AID 530; active means well fitted curve in either direction with a large enough effect, not every such curve was filed as active;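 further: kinase came from lysate of stimulated human HepG2 cells; signal reports phosphorylation of biotinylated GST-cJun 1-79 at Ser73 with 10 µM ATP; on the % scale 0 is the no-effect control and ±100 the full control effect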). The settings on record: JNK3 lysate, c-Jun phosphorylation; series mostly up to 57.1 µM. An outline of the steps:
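qHTS titrations with 15 min compound pre-incubation before adding ATP (10 uM final). Read-out: AlphaScreen of Ser73-phosphorylated biotin-GST-cJun using HepG2 lysate JNK3 activated by IL-1β and TNFα.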
Background: Alpha assays give light when donor and acceptor beads are brought close together.

Experiment [9] concerns the target 3',5'-cyclic-AMP phosphodiesterase 4B (Homo sapiens) (UniProt Q07343). As to the kind of experiment: qHTS Assay for Inhibitors of PDE-IV (AID 607; active means well fitted activation curve with a large enough effect in the main read-out, with a control signal flat, not every such curve was filed as active; further: potency means the concentration at half of the fitted maximal effect). Particulars: HEK293 ACTOne CNG channel cells, membrane potential fluorescence; series mostly up to 22.9 µM. An outline of the steps: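 Live HEK293 cells with a modified cyclic nucleotide-gated (CNG) channel report intracellular cAMP via membrane-potential dye fluorescence (ex 535/em 590 nm). Endogenous PDE-IV was targeted. Compounds were tested at up to 22.9 uM final; RO 20-1724 100 uM served as control.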
(In qHTS, concentration-response curves come from the screen itself.)

Experiment [10] concerns the target Cytochrome P450 3A4 (Homo sapiens) (UniProt P08684). The experiment can be described thus: qHTS Assay for Activators of Cytochrome P450 3A4 (AID 885). Further: nearly all actives have a fitted effect of over 65% in size. The settings on record: recombinant CYP3A4, Luciferin-PPXE luminescence, 60 min; series mostly up to 57.1 µM. An outline of the steps:
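Using 20nM recombinant human CYP3A4 in potassium phosphate (200mM), substrate Luciferin-PPXE at 25uM, luminescent luciferin detection followed a 60-min RT NADPH reaction; data scaled to 57 uM ketoconazole.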

Experiment [11] addresses Dual specificity protein kinase CLK4 (Homo sapiens) (UniProt Q9HAZ1). As to the kind of experiment: qHTS Assay for Inhibitors of CDC-like Kinase 4 (Kinase-Glo Assay) (AID 1770). Further: nearly all actives have a fitted effect of over 65% in size. Further: potency means the concentration at half of the fitted maximal effect. Particulars: recombinant Clk4, Kinase-Glo ATP depletion luminescence; series mostly up to 66.7 µM. An outline of the steps:
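Readout: Kinase-Glo luminescence from ATP left after a 4.5 h room-temperature reaction of 25 nM Clk4 with 100 uM RS peptide and 1 uM ATP (final). Buffer: 25 mM Tris pH 7.5, 10 mM MgCl2.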

The target is the same in experiment [12]. As to the kind of experiment: qHTS Assay for Inhibitors of CDC-like Kinase 4 (ADP-FP Assay) (AID 1795). Further: nearly all actives have a fitted effect of over 60% in size. Further: potency means the concentration at half of the fitted maximal effect. Particulars: Transcreener ADP fluorescence polarization; series mostly up to 50 µM. In a few lines:
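FP readout: Orange Transcreener ADP2 tracer (4 nM) plus ADP antibody, read after 30 min at room temperature. Kinase step: 6.25 nM Clk4, 100 uM RS peptide, 1 uM ATP, pH 7.5, 1 h.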

The target of experiment [13] is Ubiquitin carboxyl-terminal hydrolase 1 (Homo sapiens) (UniProt O94782). As to the kind of experiment: Inhibitors of USP1/UAF1: Pilot qHTS (AID 504865).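 Further: rhodamine fluorescence freed from ubiquitin-rhodamine substrate followed over time; top concentration of the series differs between compounds; on the % scale 0 is the no-effect control and ±100 the full control effect; nearly all actives have a fitted effect of over 35% in size.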 The settings on record: purified USP1/UAF1, Ub-rhodamine cleavage fluorescence; series mostly up to 54.9 µM. In a few lines:
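1nM USP1/UAF1 + cpd, 15 min RT; start w/ Ub-Rho 150nM final; kinetic FL 480/540 nm, 6 reads q60 s. Buffer 50mM HEPES pH 7.8, 0.5mM EDTA, 1mM TCEP, 0.01% Tween-20, 0.1 mg/ml BSA.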

Experiment [14] is described as follows: Primary qHTS for small molecule stabilizers of the endoplasmic reticulum resident proteome: Secreted ER Calcium Modulated Protein (SERCaMP) assay (AID 1508630). Further: on the % scale 0 is the no-effect control and ±100 the full control effect. Particulars: SH-SY5Y GLuc-SERCaMP (Gaussia luciferase released on ER calcium loss) secretion, thapsigargin, luminescence; series mostly up to 38.4 µM. In a few lines: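 The SH-SY5Y reporter protocol was run at 3 concentrations up to 38.3 uM (primary) or 11 concentrations (follow-up): 16 h compound, 100 nM thapsigargin for 4 h, then extracellular luciferase luminescence.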

Experiment [15] deals with Dual specificity protein kinase CLK4 (Homo sapiens) (UniProt Q9HAZ1). The experiment can be described thus: qHTS Assay for Inhibitors of CDC-like Kinase 4 (ADP-Glo Assay) (AID 1771). Further: potency means the concentration at half of the fitted maximal effect; nearly all actives have a fitted effect of over 70% in size. Particulars: recombinant CLK4, ADP-Glo luminescence; series mostly up to 80 µM. In a few lines:
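Compounds are pin-transferred onto substrate mix (100 uM RS peptide, 1 uM ATP), then 25 nM Clk4 is added. After 1 hr at room temperature, ADP-Glo reagent runs 45 min, detection reagent 30 min, then luminescence is read.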

The target in experiment [16] is Cytochrome P450 3A4 (Homo sapiens) (UniProt P08684). The experiment can be described thus: qHTS Assay for Inhibitors and Substrates of Cytochrome P450 3A4 (AID 884). Further: potency means the concentration at half of the fitted maximal effect; nearly all actives have a fitted effect of over 50% in size. Particulars: recombinant CYP3A4, Luciferin-PPXE luminescence; series mostly up to 57.1 µM. In a few lines: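 Luminescent readout of luciferin produced by CYP3A4 (20 nM) dealkylation of Luciferin-PPXE, 25 uM (its KM). NADPH-driven reaction ran 60 min at RT after 10 min compound preincubation; data scaled to 57 uM ketoconazole as 100% inhibition.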

Experiment [17] addresses Cytochrome P450 2C19 (Homo sapiens) (UniProt P33261). As to the kind of experiment: qHTS Assay for Inhibitors and Substrates of Cytochrome P450 2C19 (AID 899). Further: potency means the concentration at half of the fitted maximal effect; nearly all actives have a fitted effect of over 60% in size. Particulars: recombinant CYP2C19, luciferin-H EGE luminescence; series mostly up to 57.1 µM. In a few lines: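 5nM enzyme + 10uM Luciferin-H EGE (=KM), 50mM KPO4; cpd pin-transferred, 10 min 37C; NADPH regen, 60 min 37C; stopped w/ luciferin detection reagent, 20 min; luminescence. Normalized to 57uM ketoconazole (AC100).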

Each structure is given as a SMILES string. Unmarked numbers belong to inactive results. Inconclusive results are not listed. The source made the active and inactive calls. Unless noted, the call rests on the fitted dose curve; in most records, active means well fitted curve in the direction sought with a large enough effect; inconclusive means small, poorly fitted or top-dose-only effect, or another doubt; inactive means no such curve, though single readings can be large; an effect the other way counts as inactive or inconclusive.

Dual specificity protein kinase CLK4 (Homo sapiens), sequence (Q9HAZ1 whole entry, looked up): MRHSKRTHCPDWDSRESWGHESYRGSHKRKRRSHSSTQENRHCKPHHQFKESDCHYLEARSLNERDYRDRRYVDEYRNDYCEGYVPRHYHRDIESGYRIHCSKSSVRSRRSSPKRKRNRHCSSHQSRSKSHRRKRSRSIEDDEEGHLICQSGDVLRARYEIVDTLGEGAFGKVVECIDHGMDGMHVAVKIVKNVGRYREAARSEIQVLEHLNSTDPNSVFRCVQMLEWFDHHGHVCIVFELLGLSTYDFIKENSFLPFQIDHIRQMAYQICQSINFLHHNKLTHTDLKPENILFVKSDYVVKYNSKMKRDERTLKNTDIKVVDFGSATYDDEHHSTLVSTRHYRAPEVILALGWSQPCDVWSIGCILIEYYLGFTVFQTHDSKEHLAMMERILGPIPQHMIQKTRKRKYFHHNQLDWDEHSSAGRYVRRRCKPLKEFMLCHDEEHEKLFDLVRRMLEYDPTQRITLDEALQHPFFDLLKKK
Glucocorticoid receptor (Homo sapiens), sequence (P04150 whole entry, looked up): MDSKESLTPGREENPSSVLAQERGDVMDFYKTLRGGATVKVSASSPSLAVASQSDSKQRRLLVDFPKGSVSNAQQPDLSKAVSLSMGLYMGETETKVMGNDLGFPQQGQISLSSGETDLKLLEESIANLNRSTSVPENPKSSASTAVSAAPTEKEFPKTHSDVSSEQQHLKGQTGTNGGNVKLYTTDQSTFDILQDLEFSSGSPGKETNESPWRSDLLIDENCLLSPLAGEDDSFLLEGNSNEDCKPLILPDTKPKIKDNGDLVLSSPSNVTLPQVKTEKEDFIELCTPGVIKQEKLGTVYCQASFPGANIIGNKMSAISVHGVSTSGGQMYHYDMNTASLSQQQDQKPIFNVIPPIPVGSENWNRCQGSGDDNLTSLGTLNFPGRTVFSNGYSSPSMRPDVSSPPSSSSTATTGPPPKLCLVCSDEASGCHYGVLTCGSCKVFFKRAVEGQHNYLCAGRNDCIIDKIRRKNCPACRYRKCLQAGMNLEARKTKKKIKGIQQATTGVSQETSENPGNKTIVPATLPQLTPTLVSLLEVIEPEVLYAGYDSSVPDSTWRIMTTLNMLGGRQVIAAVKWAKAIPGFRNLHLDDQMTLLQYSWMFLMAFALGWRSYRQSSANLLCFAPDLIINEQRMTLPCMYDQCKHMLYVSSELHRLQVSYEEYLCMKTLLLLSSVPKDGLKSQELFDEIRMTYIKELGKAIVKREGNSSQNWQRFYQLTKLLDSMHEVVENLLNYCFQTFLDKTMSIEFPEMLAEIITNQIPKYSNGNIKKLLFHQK
Ubiquitin carboxyl-terminal hydrolase 1 (Homo sapiens), sequence (O94782 whole entry, looked up): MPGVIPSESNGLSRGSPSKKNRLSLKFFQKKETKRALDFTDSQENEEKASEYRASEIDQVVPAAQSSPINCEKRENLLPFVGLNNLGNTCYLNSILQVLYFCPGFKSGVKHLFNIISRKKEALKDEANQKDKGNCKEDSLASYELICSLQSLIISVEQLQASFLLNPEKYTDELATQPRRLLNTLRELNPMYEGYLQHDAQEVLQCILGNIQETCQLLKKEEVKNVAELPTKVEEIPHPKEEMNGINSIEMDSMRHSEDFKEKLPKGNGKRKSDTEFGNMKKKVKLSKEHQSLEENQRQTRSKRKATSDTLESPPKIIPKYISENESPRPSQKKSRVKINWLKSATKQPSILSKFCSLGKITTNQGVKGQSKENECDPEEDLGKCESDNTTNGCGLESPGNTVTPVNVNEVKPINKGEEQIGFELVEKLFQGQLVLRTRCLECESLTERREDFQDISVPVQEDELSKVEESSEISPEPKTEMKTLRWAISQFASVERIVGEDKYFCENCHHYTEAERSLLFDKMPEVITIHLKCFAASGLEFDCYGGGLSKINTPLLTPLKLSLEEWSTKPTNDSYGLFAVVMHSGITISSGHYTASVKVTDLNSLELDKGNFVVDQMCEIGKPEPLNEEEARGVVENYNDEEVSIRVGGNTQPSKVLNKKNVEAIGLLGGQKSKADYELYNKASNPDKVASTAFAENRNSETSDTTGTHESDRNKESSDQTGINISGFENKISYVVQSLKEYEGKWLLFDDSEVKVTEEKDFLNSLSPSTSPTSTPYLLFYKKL
Cytochrome P450 3A4 (Homo sapiens), sequence (P08684 whole entry, looked up): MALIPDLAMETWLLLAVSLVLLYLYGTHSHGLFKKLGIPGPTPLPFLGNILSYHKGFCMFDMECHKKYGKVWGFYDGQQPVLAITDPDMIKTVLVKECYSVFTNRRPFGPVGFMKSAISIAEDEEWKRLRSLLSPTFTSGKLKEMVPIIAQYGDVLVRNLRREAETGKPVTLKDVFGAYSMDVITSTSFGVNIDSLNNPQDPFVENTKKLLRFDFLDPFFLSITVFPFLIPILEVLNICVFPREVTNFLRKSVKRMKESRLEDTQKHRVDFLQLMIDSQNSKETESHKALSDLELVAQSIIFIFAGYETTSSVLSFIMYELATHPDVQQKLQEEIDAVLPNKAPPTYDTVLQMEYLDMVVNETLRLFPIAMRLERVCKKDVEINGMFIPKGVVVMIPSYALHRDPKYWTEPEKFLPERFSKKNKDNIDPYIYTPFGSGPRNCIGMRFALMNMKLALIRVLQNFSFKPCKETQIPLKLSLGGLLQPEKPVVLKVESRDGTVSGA
Cytochrome P450 1A2 (Homo sapiens), sequence (P05177 whole entry, looked up): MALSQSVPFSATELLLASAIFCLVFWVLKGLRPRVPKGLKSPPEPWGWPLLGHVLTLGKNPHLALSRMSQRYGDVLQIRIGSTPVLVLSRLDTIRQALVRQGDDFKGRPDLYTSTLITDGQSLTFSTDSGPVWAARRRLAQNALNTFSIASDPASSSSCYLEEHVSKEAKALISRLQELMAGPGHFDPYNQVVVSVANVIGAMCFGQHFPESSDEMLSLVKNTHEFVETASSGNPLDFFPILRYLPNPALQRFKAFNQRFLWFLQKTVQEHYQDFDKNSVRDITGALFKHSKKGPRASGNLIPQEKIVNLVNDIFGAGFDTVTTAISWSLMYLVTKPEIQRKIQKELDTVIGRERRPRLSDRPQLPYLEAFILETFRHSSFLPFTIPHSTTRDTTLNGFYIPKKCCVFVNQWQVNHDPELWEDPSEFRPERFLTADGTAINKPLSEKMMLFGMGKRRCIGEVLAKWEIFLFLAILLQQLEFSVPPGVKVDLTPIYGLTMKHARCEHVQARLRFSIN
3',5'-cyclic-AMP phosphodiesterase 4B (Homo sapiens), sequence (Q07343 whole entry, looked up): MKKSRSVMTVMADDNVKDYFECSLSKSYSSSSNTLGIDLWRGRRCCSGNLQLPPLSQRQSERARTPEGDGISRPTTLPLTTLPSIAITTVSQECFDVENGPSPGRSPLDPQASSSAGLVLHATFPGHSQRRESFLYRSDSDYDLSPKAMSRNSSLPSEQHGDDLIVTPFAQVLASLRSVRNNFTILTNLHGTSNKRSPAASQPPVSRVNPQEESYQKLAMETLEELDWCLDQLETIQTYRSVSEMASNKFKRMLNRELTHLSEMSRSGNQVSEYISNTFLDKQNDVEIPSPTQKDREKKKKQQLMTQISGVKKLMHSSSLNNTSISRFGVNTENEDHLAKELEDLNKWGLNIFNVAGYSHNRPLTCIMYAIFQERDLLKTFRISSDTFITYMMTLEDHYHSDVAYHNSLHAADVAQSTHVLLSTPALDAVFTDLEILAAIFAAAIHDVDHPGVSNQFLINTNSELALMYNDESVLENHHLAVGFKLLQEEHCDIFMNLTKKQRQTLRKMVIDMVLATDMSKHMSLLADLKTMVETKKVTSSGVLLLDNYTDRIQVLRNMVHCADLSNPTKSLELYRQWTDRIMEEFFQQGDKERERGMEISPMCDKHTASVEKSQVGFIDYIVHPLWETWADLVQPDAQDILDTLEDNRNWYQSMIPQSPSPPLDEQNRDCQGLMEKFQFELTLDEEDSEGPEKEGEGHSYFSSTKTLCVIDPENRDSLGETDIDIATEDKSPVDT
Lysosomal acid glucosylceramidase (Homo sapiens), sequence (P04062 whole entry, looked up): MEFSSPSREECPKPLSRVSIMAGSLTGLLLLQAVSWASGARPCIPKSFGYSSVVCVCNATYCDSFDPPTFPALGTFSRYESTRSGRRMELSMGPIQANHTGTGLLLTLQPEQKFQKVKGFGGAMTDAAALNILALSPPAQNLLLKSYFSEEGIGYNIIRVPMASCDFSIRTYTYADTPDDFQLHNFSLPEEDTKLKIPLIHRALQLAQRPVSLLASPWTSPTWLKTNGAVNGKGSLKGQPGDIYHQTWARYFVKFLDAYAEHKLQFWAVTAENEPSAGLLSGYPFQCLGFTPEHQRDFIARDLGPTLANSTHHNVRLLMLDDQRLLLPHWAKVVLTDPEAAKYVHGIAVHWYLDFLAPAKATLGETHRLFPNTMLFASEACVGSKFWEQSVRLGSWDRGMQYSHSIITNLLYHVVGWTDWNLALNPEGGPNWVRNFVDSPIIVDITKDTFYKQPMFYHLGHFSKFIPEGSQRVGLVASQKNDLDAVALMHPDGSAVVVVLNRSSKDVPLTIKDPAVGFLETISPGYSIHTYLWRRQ
Cytochrome P450 2C19 (Homo sapiens), sequence (P33261 whole entry, looked up): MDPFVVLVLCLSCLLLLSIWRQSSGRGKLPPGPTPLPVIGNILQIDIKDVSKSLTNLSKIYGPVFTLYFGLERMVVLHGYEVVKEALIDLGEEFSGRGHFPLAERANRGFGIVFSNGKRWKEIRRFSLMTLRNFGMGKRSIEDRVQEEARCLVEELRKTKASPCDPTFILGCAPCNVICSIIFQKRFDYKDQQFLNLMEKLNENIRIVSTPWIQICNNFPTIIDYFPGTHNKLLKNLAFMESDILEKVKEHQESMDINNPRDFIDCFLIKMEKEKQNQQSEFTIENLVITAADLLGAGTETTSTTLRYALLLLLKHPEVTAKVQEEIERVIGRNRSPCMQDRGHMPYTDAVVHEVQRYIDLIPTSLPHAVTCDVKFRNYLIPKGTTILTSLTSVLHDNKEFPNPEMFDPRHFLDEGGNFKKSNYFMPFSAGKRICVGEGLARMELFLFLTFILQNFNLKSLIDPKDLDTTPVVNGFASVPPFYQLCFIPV

Turning to `COc1ccc(-n2c(=O)c(-c3cccc(F)c3)nc3cncnc32)cc1`, the Potency is over 11.4 µM in [1], 3.98 µM (active) in [3], over 9.22 µM in [6] and over 46 µM in [7]. The activity change, negative = inhibition in experiment [2] was -4.56%; in [4], 7.82%. Also, the activity, negative = inhibition in [5] was -17.1%. Further, the Potency result in [8], in [9], in experiment [10], in [11], in experiment [12] and in experiment [13] was “inactive” each time. Besides, the result in [14] was inactive.

With `COc1ccccc1CNc1cc(-c2ccoc2)ncn1`, the Potency was over 11.4 µM in experiment [1], 15.8 µM (active) in experiment [3], over 46 µM in experiment [6] and over 46 µM in experiment [7]. In addition, the activity change, negative = inhibition in experiment [2] is -15.7%; in experiment [4], -9.53%. In addition, in experiment [5], the activity, negative = inhibition is 6.29%. Also, the Potency result in experiment [8], in experiment [9], in experiment [10], in experiment [11], in [12] and in experiment [13] was “inactive” each time. For the same compound, in [14], the outcome was inactive.

For the compound `COc1ccc(CNc2ncnc3ccc(-c4ccc5c(c4)OCO5)cc23)c(OC)c1`, the activity change, negative = inhibition in [2] is -16.9%. Moreover, the activity, negative = inhibition in experiment [5] was -5.8%. For the same compound, the Potency in [6] was over 46 µM; in experiment [7], over 46 µM; in experiment [11] it was 1.41 µM (active); in [15], 1.41 µM (active). The Potency entry in experiment [8] and in [13] was “inactive” in each case. Also, the outcome in experiment [14] was inactive.

On to `Cc1nc2cnc(Nc3ccccc3)nc2n(CCc2ccccc2)c1=O`, for which the Potency in experiment [1] is over 11.4 µM; in experiment [3] it was 2.51 µM (active); in experiment [6], over 9.22 µM; in experiment [7], over 46 µM. Also, the activity change, negative = inhibition was -7.04% in experiment [2] and -9.65% in experiment [4]. Moreover, the activity, negative = inhibition in experiment [5] is -6.93%. The Potency entry in [8], in experiment [9], in [10], in experiment [11], in experiment [12] and in experiment [13] was “inactive” each time. Besides, in experiment [14], the result was inactive.

Take `CN(C)c1ccc(-c2ccc3ncnc(NC4CC4)c3c2)cc1`: the Potency in experiment [1] was over 11.4 µM; in experiment [3], 0.2 µM (active); in experiment [6], over 46 µM; in [7], over 46 µM; in [16] it was 3.16 µM (active); in [11], 3.55 µM (active). Also, the Potency in [15] was 7.94 µM (active). Further, the activity change, negative = inhibition in experiment [4] is -2.46%. The activity, negative = inhibition in experiment [5] is -20.9%. Besides, the Potency result in experiment [8], in experiment [9], in [10] and in experiment [13] was “inactive” in each case. In addition, in [14], the result was inactive.

`O=c1cnc2cnc(Nc3ccccc3)nc2n1CCc1ccccc1`: the Potency in [1] was over 11.4 µM; in [3], 3.16 µM (active); in experiment [6], over 9.22 µM; in experiment [7], over 46 µM; in experiment [9] it was 2.51 µM (active); in experiment [17], 2 µM (active). Further, the figures for the Potency in [11] and in experiment [12] were 0.199 µM (active) and 0.0891 µM (active), respectively. Also, the values for the activity change, negative = inhibition in [2] and in [4] were -13.5% and 9.72%, respectively. The activity, negative = inhibition in experiment [5] was -12.1%. The Potency result in [8] and in experiment [13] was “inactive” throughout. The outcome in experiment [14] was inactive.
